From PubChem
DRD3 agonist: activates the human D3 dopamine receptor | P35462 | D3R DiscoveRx beta-arrestin cells, luminescence, 90 min | max activation, % | 0.58% of 410,000 active | AID 652048; in the data active means max activation above about 30%; further: 0% is about no effect
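Agonist-mode cell screen: cells plated at 1500/well and incubated overnight at 37 °C, then exposed to library compounds for 90 min at 37 °C. Detection reagent was added for 30–60 min at room temperature, and luminescence was read.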
D1 agonist: activates the human D1 dopamine receptor; P21728; HEK293 T-REx D1 cells, calcium flux, agonist mode; activation, % at 2 µM; 1% of 360,000 active; AID 504660; in the data active means activation above about 30%; further: 0% is about no effect
Target sequence (P21728 whole entry, looked up): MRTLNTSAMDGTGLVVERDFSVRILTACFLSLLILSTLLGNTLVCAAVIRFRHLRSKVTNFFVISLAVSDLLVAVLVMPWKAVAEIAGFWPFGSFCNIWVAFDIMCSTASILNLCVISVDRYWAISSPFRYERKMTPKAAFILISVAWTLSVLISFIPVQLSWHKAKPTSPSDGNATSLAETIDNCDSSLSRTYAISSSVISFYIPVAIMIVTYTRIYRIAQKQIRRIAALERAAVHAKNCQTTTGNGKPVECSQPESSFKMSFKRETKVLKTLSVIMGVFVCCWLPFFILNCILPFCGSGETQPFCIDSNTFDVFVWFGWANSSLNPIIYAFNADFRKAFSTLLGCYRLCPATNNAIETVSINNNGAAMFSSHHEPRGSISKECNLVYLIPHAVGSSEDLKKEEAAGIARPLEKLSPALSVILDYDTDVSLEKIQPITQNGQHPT
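Tetracycline-induced HEK293 TREx D1 cells, force-coupled to calcium signalling, were dye-loaded with a no-wash calcium kit. Compound was pin-added after a 10 s baseline. Fluorescence was read kinetically at 1 cycle/s for 180 s, with calcium rises flagged as agonism.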
D1 antagonist: antagonists of human D1 dopamine receptor; 3.2% of 360,000 active; activity change, negative = inhibition, % at 10 µM; P21728; AID 504652; HEK293 TREx D1 cells, calcium flux, dopamine EC80; hits give low values; in the data active means activity change below about -30%; further: on the % scale 0 is the no-effect control and ±100 the full control effect
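HEK293 T-REx cells expressing inducible, force-coupled D1 receptor; no-wash Ca dye, 30–90 min RT. Cmpd → 180 s read at 1 Hz → EC80 DA → 180 s read.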
ERG Ets-DNA blk: inhibitors of human ERG Ets domain-DNA interaction; P11308; fluorescence polarization, His-ERG Ets domain / labelled DNA; Potency, µM (top dose mostly 76.9 µM), for the others: at the highest dose FP activity, negative = inhibition, usual class: inhibitors; 0.028% of 370,000 active; AID 624246; active means well fitted inhibition curve with a large enough effect in the polarisation, with a control signal flat; inconclusive means small, poorly fitted or top-dose-only effect, or effect the other way, or a change in a side signal; inactive means no such curve, though single readings can be large or run the other way; the % refers to the polarisation;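 further: polarization taken with two DNA probes labelled with fluorescein and Texas red; potency means the concentration at half of the fitted maximal effect; % of control where 0% means no effect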
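His-tagged ERG Ets domain (1 uM in the protein solution; 300mM KCl, 50mM Tris-HCl, 1mM EDTA, 1mM DTT, pH 7.5) received compound, then a probe mix of 5 nM fluorescein-DNA and 100nM Texas-615-DNA. Fluorescence polarization was read for both dyes.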
D1 PAM: potentiators of human D1 dopamine receptor | HEK293 TREx D1 cells, calcium flux, dopamine EC20 potentiation | AID 504651 | 0.036% of 360,000 active | potentiation, % at 10 µM; in the data active means potentiation above about 30%; further: 0% is about no effect
DRD3 antagonist: blocks the human D3 dopamine receptor; P35462; D3R cells, DiscoveRx beta-arrestin luminescence, antagonist mode; hits give low values; AID 652054; max response, negative = inhibition, %; 2.5% of 360,000 active; in the data active means max response below about -50%; inconclusive means no clear call, values can overlap the other calls; further: on the % scale 0 is the no-effect control and ±100 the full control effect
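Cells expressing the human receptor were seeded at 1500 cells/well, incubated overnight at 37 degrees C in 5% CO2, then exposed to library compounds with dopamine controls for 90 minutes at 37 degrees C before luminescent detection.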
* = called active by the depositor; ? = inconclusive; . = no result given. The list is not random: actives were taken first. Their share in the collection is about 6.1%.

SMILES	DRD3 agonist	D1 agonist	D1 antagonist	ERG Ets-DNA blk	D1 PAM	DRD3 antagonist
COc1cc(NC(=O)c2sc3nc(C)nc(N4CCOCC4)c3c2C)cc(OC)c1OC	34*	-1	-3	2%	-7	43
COC(=O)c1ccc(OC(=O)CS(=O)c2ccccc2[N+](=O)[O-])cc1 (stereo not drawn)	-3	1	-1	-2%	0	12
COc1ccccc1-c1cn(C(C)(C)C)nc1C	6	4	-15	47%	2	2
COc1cc2c(cc1O)C(Cc1ccc(O)cc1)NCC2 (stereo not drawn)	-69	-1	-76*	-1%	-12	-107*
COc1ccc(-c2nc3cc(C)ccn3c2NC(=O)c2ccc(F)cc2)cc1	6	1	-40*	-3%	-1	.
Cc1nc(NC(=O)c2cc3c(s2)CCCCC3)sc1C(=O)N(C)C	-7	2	4	-2%	1	-16
CN1CCc2nc(SCCOc3ccccc3)c(C#N)cc2C1	-29	3	-1	.	-5	-58*
Cc1ccc(S(=O)(=O)NCCc2ccncc2)cc1	-4	0	-1	-3%	-3	-7
COCCNC(=O)C1CCCN(C(=O)c2cncc(Br)c2)CC1 (stereo not drawn)	-18	.	.	.	.	-77*
COc1ccccc1C(=O)N/N=C/C(C)=C/c1ccccc1	-9	7	-64*	2%	-2	9
N=c1c(C(=O)NCc2ccco2)cc2c(=O)n3ccccc3nc2n1Cc1ccccc1	-10	1	-11	12%	-5	-51*
Cc1cccc(N2CCN(C(=O)CCn3c(=O)[nH]c4ccsc4c3=O)CC2C)c1 (stereo not drawn)	14	-4	-13	26%	-6	86
Cc1ccc(-n2c(=O)c3c(c4cc(C)ccc4n3C)n(CC(=O)NCc3ccccc3Cl)c2=O)cc1	7	1	-7	6%	-1	.
Cc1c(C(=O)NC2CCS(=O)(=O)C2)oc2ccccc12 (stereo not drawn)	47*	4	2	16%	-13	-4
CCCC(=O)N1CCN(c2nc3ccccc3s2)CC1	6	4	7	-16%	-5	1
COC(=O)CCC(=O)Nc1sc(C)c(C)c1C(N)=O	1	-1	-41*	6%	-6	-4
N#CC1=C(N)C2=C(N3CCCCC3)CCCC2C1(C#N)C#N (stereo not drawn)	-1	0	2	-2%	-4	-14
COc1ccc2[nH]cc(CCN=C(NC(=O)c3ccccc3C)Nc3nc(C)cc(C)n3)c2c1	8	0	0	-1%	-5	.
Cc1cc(C(c2ccc(C)o2)c2ccc(C)o2)c(O)c([N+](=O)[O-])c1	-6	3	31	-8%	1	-97*
CCOc1ccc(CNc2ccc(N3CCCC3)cc2)cc1	-6	2	-8	3%	-4	-12
Cc1cc(C)n(S(=O)(=O)c2ccccc2[N+](=O)[O-])n1	-6	5	-56*	-2%	2	-10
O=C(NC(=S)Nc1ccc(-c2ccc(CO)o2)cc1)c1cccs1	20	2	16	6%	3	26
CCCCC#Cc1cncc(C(=O)NN)c1	4	3	-54*	1%	-3	-11
CCOC(=O)N1CCC(NC(=O)c2ccc3c(c2)N(Cc2ccccc2)C(=O)c2ccccc2S3=O)CC1 (stereo not drawn)	47*	4	6	-2%	-3	.
O=C1c2cccnc2Nc2ccccc2N1CCCF	-4	0	-33*	5%	-3	-10
SMILES	DRD3 agonist	D1 agonist	D1 antagonist	ERG Ets-DNA blk	D1 PAM	DRD3 antagonist
CCn1nc(C)c2c(-c3ccccc3)cc(=O)n(C(C)C(=O)NCCc3ccc(OC)c(OC)c3)c21 (stereo not drawn)	-5	0	1	-6%	-5	.
O=C(O)CCS(=O)(=O)c1nc(-c2cccs2)cc(C(F)(F)F)n1	-13	2	1	-5%	-3	1
O=C(CCc1nnc2n(CCc3ccccc3)c(=O)c3ccccc3n12)NCCCN1CCCCC1	5	0	-56*	-9%	-6	28
Oc1ccc(Br)cc1C=Nc1ccc2c3c(cccc13)CC2	-6	5	1	.	-1	-54*
O=C(CN1C(=O)C2C3C=CC(C3)C2C1=O)OCC(=O)c1ccc(Br)cc1 (stereo not drawn)	-8	14	-43*	5%	-2	-6
COc1ccccc1N1CCN(Cc2cc(=O)oc3ccccc23)CC1	6	.	.	.	.	6
Cn1nc(OCC(N)=O)ccc1=O	2	1	-51*	-1%	-2	18
Cc1nn(-c2ccccc2)c(Cl)c1/C=N/Nc1nncc(=O)[nH]1	2	1	8	13%	2	1
CCN(CC)CCNC(=O)c1nn(-c2ccc(OC)c(Cl)c2)c(=O)c2c1c1ccccc1n2C	0	-1	-2	-2%	-3	.
Cn1c(=O)c2c(nc3n2CC(O)CN3c2ccccc2)n(C)c1=O (stereo not drawn)	-2	.	.	-2%	.	11
COC(=O)c1ccc(N2CCCCC2)c(NS(=O)(=O)c2ccc(C)cc2)c1	-16	1	14	.	-2	-15
CCCCN(CCCC)CC(O)Cn1cc(/C=C/C(=O)c2ccccc2)c2ccccc21 (stereo not drawn)	-12	13	-11	6%	2	.
O=C(CNC(=O)c1ccco1)N/N=C/c1c[nH]c2ccccc12	-2	2	-5	-3%	-3	-6
CCOc1ccccc1CNC(=O)c1oc2c(c1C)-c1nn(Cc3cccc(Cl)c3)cc1CC2	-13	24	-12	1%	2	.
COc1ccccc1N1CCN(/N=C/c2ccc(OC)c(OC)c2OC)CC1	-7	-1	-4	2%	-3	-11
Cc1cc(C)c(C(=O)CN2C(=O)NC3(CCCCC3)C2=O)cc1C	35*	-4	-3	-6%	1	-5
O=C(COc1ccc(Cl)cc1)Nc1nnc(-c2ccco2)o1	4	2	-13	6%	-4	10
O=C(Nc1ccccc1C(F)(F)F)N1CC=C(c2c[nH]c3ccccc23)CC1	-30	21	-22	-4%	-2	.
Cn1c(=O)c(C(=O)COc2ccc(C#N)cc2)c(N)n(Cc2ccccc2)c1=O	10	59*	-18	18%	0	-23
CCOc1ccc2[nH]c(=O)c(CN(Cc3cccs3)Cc3nnnn3C(C)(C)C)cc2c1	5	1	-30*	.	0	-11
Cc1cccnc1C(NC(=O)C1CCN(Cc2cn(C)c3ccccc23)CC1)c1ccc(Cl)cc1 (stereo not drawn)	-23	.	.	.	.	-65*
